Only some compounds are listed: those with a hit (about 10% of all), similar ones and a draw of the others.
G9a inh = blocks human histone lysine methyltransferase G9a | Potency, µM (doses to about 102 µM), actives largely listed as inhibitors | G9a H3K9 monomethylation, AlphaScreen, 2 h | Q96KQ7 | AID 504332 | hit rate 8.8% among 350,000; further: nearly all actives have a fitted effect of over 75% in size
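Using a bead-based AlphaScreen, monomethylated H3K9 product from 2 h room-temperature reactions (G9a 20 nM, peptide 500 nM, SAM 20 uM) was detected with 0.5 ug/mL rabbit anti-H3K9me1 antibody.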
L3MBTL1 inh = blocks human L3MBTL1. Potency, µM (doses to about 57.1 µM), actives largely listed as inhibitors. AID 485360. Q9Y468. AlphaScreen L3MBTL1–H3K9me1 peptide binding. hit rate 0.66% among 230,000; further: nearly all actives have a fitted effect of over 60% in size
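L3MBTL1 (50 nM) pre-complexed 30 min with biotinylated H3(1-15)K9me1 peptide (75 nM), then compounds added for 30 min at room temperature; AlphaScreen streptavidin donor/nickel chelate acceptor beads (10 ug/mL final) read after 30 min dark incubation.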
BAZ2B inh = BAZ2B (human) inhibition; AID 504333; Q9UIF8; hit rate 4.4% among 360,000; Potency, µM (titrated, usually from 114 µM), usual class: inhibitors; AlphaScreen BAZ2B-H3K14Ac peptide displacement; further: nearly all actives have a fitted effect of over 60% in size
Target sequence (Q9UIF8 whole entry, looked up): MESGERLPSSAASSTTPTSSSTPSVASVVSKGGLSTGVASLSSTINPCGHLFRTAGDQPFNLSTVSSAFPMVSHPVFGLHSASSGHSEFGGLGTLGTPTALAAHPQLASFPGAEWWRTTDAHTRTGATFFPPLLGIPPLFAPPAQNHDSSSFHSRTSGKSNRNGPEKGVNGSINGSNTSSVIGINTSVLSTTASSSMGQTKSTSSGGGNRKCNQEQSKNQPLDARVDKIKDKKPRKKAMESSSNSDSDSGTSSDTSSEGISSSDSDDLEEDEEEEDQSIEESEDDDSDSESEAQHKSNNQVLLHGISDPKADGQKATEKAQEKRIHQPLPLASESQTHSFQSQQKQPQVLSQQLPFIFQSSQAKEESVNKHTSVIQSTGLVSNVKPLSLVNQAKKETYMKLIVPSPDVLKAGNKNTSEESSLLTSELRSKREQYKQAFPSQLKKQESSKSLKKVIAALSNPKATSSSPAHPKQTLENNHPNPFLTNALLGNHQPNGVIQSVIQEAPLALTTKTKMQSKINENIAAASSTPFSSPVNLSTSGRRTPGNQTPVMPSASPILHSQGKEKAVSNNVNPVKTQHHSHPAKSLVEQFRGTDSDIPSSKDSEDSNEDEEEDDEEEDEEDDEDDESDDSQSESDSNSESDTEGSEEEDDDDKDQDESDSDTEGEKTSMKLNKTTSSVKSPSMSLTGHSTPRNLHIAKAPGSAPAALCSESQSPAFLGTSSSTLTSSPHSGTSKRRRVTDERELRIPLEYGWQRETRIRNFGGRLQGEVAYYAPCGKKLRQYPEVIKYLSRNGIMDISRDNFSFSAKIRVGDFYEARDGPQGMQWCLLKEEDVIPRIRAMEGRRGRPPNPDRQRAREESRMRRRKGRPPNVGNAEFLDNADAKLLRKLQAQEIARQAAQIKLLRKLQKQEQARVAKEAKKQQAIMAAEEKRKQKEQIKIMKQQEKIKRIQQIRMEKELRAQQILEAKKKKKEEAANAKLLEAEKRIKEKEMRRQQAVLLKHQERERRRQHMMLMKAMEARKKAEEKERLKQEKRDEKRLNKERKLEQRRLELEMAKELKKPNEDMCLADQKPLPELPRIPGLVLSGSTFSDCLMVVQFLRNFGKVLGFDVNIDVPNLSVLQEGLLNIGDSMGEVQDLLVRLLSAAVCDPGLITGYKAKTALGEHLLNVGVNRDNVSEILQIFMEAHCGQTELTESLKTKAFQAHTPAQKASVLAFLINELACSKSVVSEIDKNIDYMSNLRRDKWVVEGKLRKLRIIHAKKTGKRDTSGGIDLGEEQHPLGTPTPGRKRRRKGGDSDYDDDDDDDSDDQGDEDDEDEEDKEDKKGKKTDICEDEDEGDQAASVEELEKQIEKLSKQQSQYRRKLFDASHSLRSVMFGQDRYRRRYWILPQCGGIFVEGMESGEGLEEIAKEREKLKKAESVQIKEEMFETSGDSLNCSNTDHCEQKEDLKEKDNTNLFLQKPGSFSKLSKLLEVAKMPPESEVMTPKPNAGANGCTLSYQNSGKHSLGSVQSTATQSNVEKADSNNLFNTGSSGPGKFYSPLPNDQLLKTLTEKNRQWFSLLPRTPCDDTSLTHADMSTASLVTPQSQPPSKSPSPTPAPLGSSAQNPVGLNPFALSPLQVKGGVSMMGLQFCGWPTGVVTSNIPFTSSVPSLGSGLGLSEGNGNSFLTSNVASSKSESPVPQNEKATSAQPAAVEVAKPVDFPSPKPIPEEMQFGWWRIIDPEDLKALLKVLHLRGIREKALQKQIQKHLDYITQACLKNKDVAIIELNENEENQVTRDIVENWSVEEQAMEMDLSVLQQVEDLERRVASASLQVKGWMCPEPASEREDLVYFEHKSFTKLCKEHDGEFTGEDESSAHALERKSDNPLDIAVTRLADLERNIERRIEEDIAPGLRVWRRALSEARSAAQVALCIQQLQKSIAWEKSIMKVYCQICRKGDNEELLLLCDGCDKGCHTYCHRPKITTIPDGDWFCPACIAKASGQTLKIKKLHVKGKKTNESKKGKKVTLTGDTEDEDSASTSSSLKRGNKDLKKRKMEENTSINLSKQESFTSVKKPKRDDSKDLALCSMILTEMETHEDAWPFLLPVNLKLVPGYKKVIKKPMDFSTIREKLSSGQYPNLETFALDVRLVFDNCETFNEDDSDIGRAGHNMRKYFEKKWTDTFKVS
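AlphaScreen displacement: compounds (up to 110uM) incubated 30 min at room temperature with a preformed 50 nM BAZ2B/50 nM biotinylated H3K14Ac peptide complex in PBS pH 7.4 with Tween-20. Donor and acceptor beads at 10 ug/mL final added, 20 min light-protected before reading.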
GLS inhibitor = glutaminase GLS (human) inhibition. AID 624170. GLS enzymatic activity, qHTS titration. Potency, µM (titrated, usually from 45.5 µM), hits mostly inhibitors. O94925. hit rate 0.21% among 410,000
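Two-point fluorescence kinetic (t0, 30 min RT) for hKGA; glutamate detected via glutamate oxidase–HRP–Amplex Red. Substrate: 1 mM L-glutamine solution; buffer 45 mM KH2PO4, pH 8.2.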
JMJD2A Tudor inh = blocks the human JMJD2A Tudor domain. O75164. AlphaScreen JMJD2A-Tudor / H3K4me3 peptide binding. Potency, µM (series often up to 114 µM), hits mostly inhibitors. hit rate 4.4% among 390,000; further: nearly all actives have a fitted effect of over 50% in size
HP1b chromo inh = blocks HP1-beta chromodomain binding to methylated histone tails; P83916; AlphaScreen HP1-beta / biotin-H3K9me3 peptide binding; Potency, µM (titrated, usually from 114 µM), hits mostly inhibitors; hit rate 0.56% among 390,000; AID 540317; further: nearly all actives have a fitted effect of over 70% in size
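Compound inhibition of the preformed complex between 50 nM HP1-beta and 50 nM biotinylated H3K9me3 peptide was read by AlphaScreen. Buffer was PBS pH 7.4 with 0.01% Tween-20. Incubations ran 30 min at room temperature, with 10 ug/mL donor/acceptor beads.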
12-hLO cuvette = blocks human 12-lipoxygenase product formation in cuvette | shares compounds with BAZ2B inh | purified 12-hLO, cuvette UV 234 nm product formation | Potency, µM, most hits filed as inhibitors | hit rate 60% among 35;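 active means compounds that slowed 12-hLO product formation enough to yield a measured IC50 potency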
JMJD2E inh = inhibitors of human JMJD2E demethylase, 8HQ series round 1; hit rate 89% among 130; shares compounds with BAZ2B inh; JMJD2E demethylase, FDH-coupled NADH fluorescence (FDH is formaldehyde dehydrogenase); Potency, µM (titrated, usually from 57 µM), most hits filed as inhibitors; AID 493212
ME-1 growth = inhibitors of ME-1 leukemia cell proliferation, CBFb-RUNX1 project; shares compounds with BAZ2B inh; ME-1 cell proliferation, ATP luminescence, 48 h; Potency, µM (series often up to 56.1 µM), actives largely listed as inhibitors; hit rate 20% among 140; AID 504370
Numbers stand for hits; [ ] = dose if it differs, or a comment. Unless noted, the call rests on the fitted dose curve; in most records, active means well fitted curve in the direction sought with a large enough effect; inconclusive means small, poorly fitted or top-dose-only effect, or another doubt; inactive means no such curve, though single readings can be large; an effect the other way counts as inactive or inconclusive.

CCOC(=O)C1CCCN(CC(O)COc2ccccc2C(C)=O)C1 (configuration not stated) was read as G9a inh inconclusive, BAZ2B inh inactive, GLS inhibitor inactive, JMJD2A Tudor inh inactive and HP1b chromo inh inactive.
Cc1ccc(-c2cc(C(F)(F)F)n3nc(C(=O)Nc4ccc(Cl)c(C(F)(F)F)c4)cc3n2)cc1 was read as G9a inh inactive, BAZ2B inh inactive, GLS inhibitor inactive, JMJD2A Tudor inh inactive and HP1b chromo inh inactive.
CC(=O)NC(c1ccco1)c1cc(Cl)c2ccc(Cl)nc2c1O (configuration not stated) was read as G9a inh inconclusive, L3MBTL1 inh inactive, BAZ2B inh inactive, GLS inhibitor inactive, JMJD2A Tudor inh inactive, HP1b chromo inh inactive, 12-hLO cuvette inactive and JMJD2E inh inactive.
For O=[N+]([O-])c1cc2c(cc1/C=N/n1c(-c3ccccn3)n[nH]c1=S)OCO2 the results were G9a inh 0.79µM, L3MBTL1 inh inconclusive, BAZ2B inh 7.1µM, GLS inhibitor inactive, JMJD2A Tudor inh 4µM, HP1b chromo inh inconclusive and ME-1 growth inconclusive.
`CO/N=C1\CN(c2nc3c(cc2F)c(=O)c(C(=O)O)cn3C2CC2)CC1CN` (configuration not stated) gave G9a inh inactive[2.33 µM], GLS inhibitor inactive and ME-1 growth inconclusive.
Screening O=C1Cc2cc(NS(=O)(=O)c3ccc(Cl)cc3)cc3c2N1CCC3 returned G9a inh inactive, L3MBTL1 inh inactive, BAZ2B inh inactive, GLS inhibitor inactive, JMJD2A Tudor inh inactive and HP1b chromo inh inactive.
For COc1ccc(S(=O)(=O)N2CCOCC2)cc1N=Nc1sc(N)nc1-c1ccccc1 the results were G9a inh 14µM, L3MBTL1 inh inactive, BAZ2B inh inconclusive, GLS inhibitor inactive, JMJD2A Tudor inh inactive, HP1b chromo inh inconclusive and ME-1 growth inactive.
For O=C(O)c1cc(O)c2c(c1)[C@H]([C@H]1c3cc(C(=O)O)cc(O)c3C(=O)c3c(O[C@@H]4OC(CO)C(O)C(O)C4O)cccc31)c1cccc(O[C@@H]3OC(CO)C(O)C(O)C3O)c1C2=O (some centres not stated) the results were G9a inh inactive[2.33 µM], GLS inhibitor inactive and ME-1 growth inactive.
CCCC(C(=O)NC1CCCC1)N(C(=O)Cn1nnc(-c2ccc(C)o2)n1)c1ccccc1F (configuration not stated) was read as G9a inh inactive, BAZ2B inh inactive, GLS inhibitor inactive, JMJD2A Tudor inh inactive and HP1b chromo inh inactive.
`CC(=O)NC(c1cccs1)c1cc(F)c2cccnc2c1O` (configuration not stated) gave G9a inh inactive[12.7 µM], L3MBTL1 inh inconclusive, BAZ2B inh 25µM, GLS inhibitor inactive, JMJD2A Tudor inh 79µM, HP1b chromo inh inactive, 12-hLO cuvette 2µM and JMJD2E inh 29µM.
`Cc1cc(C)cc(NC(=O)CSc2cc(C)[nH]c(=O)n2)c1` gave G9a inh inactive, BAZ2B inh inactive, GLS inhibitor inactive, JMJD2A Tudor inh inactive and HP1b chromo inh inactive.
For Cc1cc(=O)cc2oc3cc(N)c(-c4c(C)cc(O)cc4O)c(C)c3nc1-2 the results were ME-1 growth inactive.
`CCC12CN3CC(C)(CN(C1)C3c1ccccc1C)C2=O` (configuration not stated) gave G9a inh inactive, BAZ2B inh inactive, GLS inhibitor inactive, JMJD2A Tudor inh inactive and HP1b chromo inh inactive.
For O=C(NCCCN1CCCC1=O)c1cccs1 the results were G9a inh inactive[12.7 µM], BAZ2B inh inactive, GLS inhibitor inactive, JMJD2A Tudor inh inactive and HP1b chromo inh inactive.
`Cc1cccc(NC(=O)C(C)N2C(=O)c3ccccc3S2(=O)=O)n1` (configuration not stated) gave G9a inh inactive, L3MBTL1 inh inactive, BAZ2B inh inactive, GLS inhibitor inactive, JMJD2A Tudor inh inactive and HP1b chromo inh inactive.
`CCCCn1c(=O)[nH]c(=O)c2c1nc(CN1C(=O)c3ccccc3S1(=O)=O)n2CCC` gave G9a inh inactive, L3MBTL1 inh inconclusive, BAZ2B inh inactive, GLS inhibitor inactive, JMJD2A Tudor inh inactive and HP1b chromo inh inactive.
For CCC(=O)NC(c1cccs1)c1cc([N+](=O)[O-])c2cccnc2c1OC (configuration not stated) the results were G9a inh inconclusive, L3MBTL1 inh inactive, BAZ2B inh inconclusive, GLS inhibitor inconclusive, 12-hLO cuvette inactive and JMJD2E inh 4.6µM.
Screening O=C1c2ccccc2C(=O)c2c(Nc3ccc(CCO)cc3)ccc(O)c21 returned G9a inh 3.5µM, L3MBTL1 inh 5.6µM, BAZ2B inh 1.8µM, GLS inhibitor inactive, JMJD2A Tudor inh 8.9µM, HP1b chromo inh 8.9µM and ME-1 growth inconclusive.
CO/N=C/c1ccc(N2CCN(C(=O)c3cccc(C(F)(F)F)c3)CC2)c([N+](=O)[O-])c1 was read as G9a inh inconclusive, L3MBTL1 inh inactive, BAZ2B inh inconclusive, GLS inhibitor inactive, JMJD2A Tudor inh inconclusive and HP1b chromo inh inactive.
`CC(C)(c1cc(Br)c(O)c(Br)c1)c1cc(Br)c(O)c(Br)c1` gave G9a inh inactive[0.501 µM], L3MBTL1 inh inactive, BAZ2B inh 56µM, GLS inhibitor inactive, JMJD2A Tudor inh 89µM, HP1b chromo inh inactive and ME-1 growth inactive.
For C=C1c2cccc(O)c2C(O)=C2C(=O)[C@@]3(O)C(O)=C(C(N)=O)C(=O)[C@@H](N(C)C)[C@@H]3[C@@H](O)[C@H]12 the results were G9a inh 4µM, GLS inhibitor inconclusive and ME-1 growth inactive.
For CC(=O)NC(c1ccco1)c1cc(F)c2cccnc2c1O (configuration not stated) the results were G9a inh inactive[12.7 µM], L3MBTL1 inh 14µM, BAZ2B inh 20µM, GLS inhibitor inactive, JMJD2A Tudor inh 56µM, HP1b chromo inh inactive, 12-hLO cuvette 5µM and JMJD2E inh 29µM.
Screening CC(C)OC(=O)c1cc2c(ccn2-c2ccc(F)cc2)n1CC(=O)N1CCN(C(=O)c2ccco2)CC1 returned BAZ2B inh inactive, GLS inhibitor inactive, JMJD2A Tudor inh inactive and HP1b chromo inh inactive.
For CCOC(=O)N1CCC(NCCNC(=O)c2ccc(F)c(F)c2)CC1 the results were G9a inh inactive[0.501 µM], L3MBTL1 inh inactive, BAZ2B inh inactive, GLS inhibitor inactive, JMJD2A Tudor inh inactive and HP1b chromo inh inactive.

Bioassay records: PubChem, National Center for Advancing Translational Sciences (NCATS)
